PubChem BioAssay AID1626 (SRMLSC, 2009)
The campaign covered roughly 220,000 compounds. About 2,000 (0.91%) were called active. About 2% were inconclusive and are not listed. No stated cut-off is given here; in the data, inconclusive means inhibition above about 80% without an active follow-up result; inactive means below that; test concentration not stated here. Not all results are given here. Measured potencies and affinities stand elsewhere.

Test: M. tuberculosis H37Rv growth inhibitors, H37Rv strain (AID 1626);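 further: bacteria incubated seven days before Alamar blue readout; 0% = bacteria only wells and 100% = bacteria with antibiotic wells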
Conditions: stronger effect = higher value, concentration not given here

SMILES	inhibition
COc1ccc(Cl)cc1N(CC(=O)N/N=C/c1ccc(OC(C)C)cc1)S(=O)(=O)c1ccc(C)c([N+](=O)[O-])c1	2.6% (inactive)
NC(=O)COC(=O)c1sc2ccccc2c1Cl	59.5% (inactive)
CC1CCCC(NC(=O)COC(=O)Cc2ccccc2)C1C (centres undefined)	-10.6% (inactive)
CC1CCCC(NC(=O)COC(=O)COc2ccccc2Cl)C1C (centres undefined)	-6.56% (inactive)
NC(=O)NC(=O)COC(=O)c1sc2ccccc2c1Cl	-8.02% (inactive)
O=C(NCc1ccccc1F)Nc1ccc([N+](=O)[O-])cc1	-8.88% (inactive)
COC(=O)c1c(NC(=O)CC2SC(N)=NC2=O)sc2c1CCCC2 (centres undefined)	0.3% (inactive)
COC(=O)c1c(NC(=O)CC2SC(N)=NC2=O)sc2c1CCC(C)C2 (centres undefined)	10.2% (inactive)
Nc1nc(CN2CCN(c3ccccc3F)CC2)nc(Nc2ccc3c(c2)OCCO3)n1	12.1% (inactive)
CC(C)COc1ccc(-c2nnn(CC(=O)N3CCCC3)n2)cc1	2.29% (inactive)
CCCOc1ccc(-c2nnn(CC(=O)OCC)n2)cc1	79.1% (inactive)
COCCNC(=O)C(c1ccc(C)o1)N(C(=O)Cn1nnc2ccccc21)c1ccccc1 (centres undefined)	4.15% (inactive)
COc1ccc(N2CCN(C(=O)c3ccc4c(c3)[nH]c(=S)n3c5ccccc5nc43)CC2)cc1	-4.09% (inactive)
O=C(c1ccc2c(c1)[nH]c(=S)n1c3ccccc3nc21)N1CCN(c2ncccn2)CC1	-5.02% (inactive)
Cc1csc2nc(CNS(=O)(=O)c3ccc4c(c3)CCCC4)cn12	-3.26% (inactive)
Cc1cnc(C(=O)Nc2ccc(F)cc2)cn1	-5.16% (inactive)
CC(C)(C)c1ccc(Oc2ccc(NC(=O)C3CC=CCC3C(=O)O)cc2)cc1 (centres undefined)	3.77% (inactive)
Cc1cnc(C(=O)Nc2ccc(C(C)C)cc2)cn1	13.7% (inactive)
CCc1ccc(NC(=O)C2CC=CCC2C(=O)O)cc1 (centres undefined)	-2.56% (inactive)
O=S(=O)(NC1CCCCCCC1)c1cccs1	2.84% (inactive)

SMILES	inhibition
CC/C=C\[C@H](O)[C@H](O)C1=C(C)C(=O)[C@]2(O1)C(=O)N[C@@](OC)(C(=O)c1ccccc1)C2O (some centres undefined)	-6.03% (inactive)
CCOC(=O)C(/C(C)=N/NC(=O)C1CC1c1ccccc1)C(C)C (centres undefined)	2.71% (inactive)
CCCCc1nc2sc3c(=O)n(N)cnc3c2c2c1CCC2	-0.89% (inactive)
CCCCc1nc2sc3c(SCC(=O)NCc4ccco4)ncnc3c2c2c1CCC2	-4.26% (inactive)
COCCCNC(=O)c1c(NC(=O)C2COc3ccccc3O2)sc2c1CCCC2 (centres undefined)	-1.45% (inactive)
COc1ccc(OC)c(S(=O)(=O)N2Cc3ccccc3CC2C(=O)O)c1 (centres undefined)	-11.6% (inactive)
CC(=O)Nc1ccc(NC(=O)CCCCCN2C(=O)c3ccccc3C2=O)cc1	1.79% (inactive)
CCN1/C(=C2\SC(=S)N(Cc3ccccc3)C2=O)Sc2ccccc21	5.93% (inactive)
CCN1/C(=C\C=C2\C(=O)N(C)C(=S)N2C)Sc2ccccc21	16% (inactive)
CC(=O)Nc1ccc2c(c1)nc1n2CCN(C(C)c2ccccc2)C1 (centres undefined)	5.76% (inactive)
O=C(c1ccc(F)cc1)N1CCCCC(S(=O)(=O)c2ccccc2)C1=O (centres undefined)	6.14% (inactive)
N#CCSc1nc2ccccc2c(=O)n1CCCC(=O)NCC1CCCO1 (centres undefined)	-1.98% (inactive)
O=C(COC(=O)c1ccc[nH]c1=O)c1ccc(Cl)s1	-0.06% (inactive)
Cc1ccc(C(=O)OCC(=O)c2ccc[nH]2)s1	7.67% (inactive)
O=C1NC(O)(c2ccccc2)Oc2ccccc21 (centres undefined)	-6.9% (inactive)
Cc1[nH][nH]c(=O)c1C(c1ccc(-c2ccc(Cl)c(Cl)c2)o1)c1c(C)[nH][nH]c1=O	60.8% (inactive)
Cc1[nH][nH]c(=O)c1C(c1ccc(-c2ccc(F)cc2)o1)c1c(C)[nH][nH]c1=O	4.51% (inactive)
O=C(CN1CCC(N2CCCCC2)CC1)N1CCOCC1	5.06% (inactive)
CCOC(=O)N1CCN(C(c2ccc(C(C)C)cc2)c2sc3nc(C)nn3c2O)CC1 (centres undefined)	0.52% (inactive)
COc1ccc(Cl)cc1S(=O)(=O)NCc1cccnc1	-12% (inactive)

SMILES	inhibition
O=S(=O)(Nc1ccc(-c2nnc(SCc3ccc(Cl)cc3)o2)cc1)c1ccccc1	5.83% (inactive)
Cc1cccc(OCc2nnc(SCc3cc(=O)[nH]c4ccccc34)n2-c2ccccc2)c1	4.6% (inactive)
O=c1cc(CSc2nnc(COc3ccccc3)n2-c2ccccc2)c2ccccc2[nH]1	3.7% (inactive)
COc1ccc(-c2cc(C(=O)Nc3cc(OC)c(OC)c(OC)c3)no2)cc1OC	-1.57% (inactive)
COCCNC(=O)c1cc(-c2ccc(OC)c(OC)c2)on1	6.55% (inactive)
CCOC(=O)c1ccc(NC(=O)CSc2nc3c(c(=O)n2CC)SC(C)C3)cc1 (centres undefined)	7.17% (inactive)
CC(C)CCSc1cc(NCCO)c([N+](=O)[O-])c2nonc12	-2.23% (inactive)
CCCSc1cc(NCCOC(=O)CCC)c([N+](=O)[O-])c2nonc12	56.8% (inactive)
CC(=O)OCCNc1cc(SC(C)C)c2nonc2c1[N+](=O)[O-]	1.55% (inactive)
CCCSc1cc(NCCOC(C)=O)c([N+](=O)[O-])c2nonc12	2.64% (inactive)
COC(=O)c1cc2ccsc2n1CC(=O)Nc1cc(C)cc(C)c1	-0.8% (inactive)
Cc1cc(NCCOCCO)n2ncc(-c3ccc(Cl)cc3)c2n1	8.65% (inactive)
CC(C)Nc1cc(C(C)(C)C)nc2c(-c3ccccc3)cnn12	-1.54% (inactive)
Cc1cc(NCCCN2CCOCC2)n2ncc(-c3ccc(Cl)cc3)c2n1	4.89% (inactive)
CC(C)(C)c1cc(C(F)(F)F)n2ncc(-c3ccccc3)c2n1	3.89% (inactive)
CCCc1cc(=O)oc2c(C)c(OCC(=O)c3ccc(N4CCCC4)cc3)ccc12	15.8% (inactive)
COCCNC(=O)c1onc(CSc2ccc(C(C)C)cc2)c1C(=O)O	-18.6% (inactive)
O=C1C2C3CCC(C3)C2C(=O)N1c1ccc(OS(=O)(=O)c2ccccc2)cc1 (centres undefined)	-1.92% (inactive)
CCOC(=O)c1nn(-c2ccc(Cl)cc2)c2nc(CC)c(C#N)c(=O)n12	1.58% (inactive)
